# PMC4336329 (PLoS ONE, 2015)
# The campaign covered roughly 310,000 compounds. About 14,000 (4.5%) showed an effect of 50% or more. Effects have a minus sign here. The entries come from a sample that favours strong results as a whole.
# Target: human ether-à-go-go-related gene (hERG) potassium channel (human, UniProt Q12809)
# Assay: primary screen, population patch clamp on CHO cells stably expressing hERG; higher = less effect of the substance
# 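Also: peak tail current of the secondary pulse compared with the same well before compound.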
# Chain of human ether-à-go-go-related gene (hERG) potassium channel (Q12809 whole entry, looked up): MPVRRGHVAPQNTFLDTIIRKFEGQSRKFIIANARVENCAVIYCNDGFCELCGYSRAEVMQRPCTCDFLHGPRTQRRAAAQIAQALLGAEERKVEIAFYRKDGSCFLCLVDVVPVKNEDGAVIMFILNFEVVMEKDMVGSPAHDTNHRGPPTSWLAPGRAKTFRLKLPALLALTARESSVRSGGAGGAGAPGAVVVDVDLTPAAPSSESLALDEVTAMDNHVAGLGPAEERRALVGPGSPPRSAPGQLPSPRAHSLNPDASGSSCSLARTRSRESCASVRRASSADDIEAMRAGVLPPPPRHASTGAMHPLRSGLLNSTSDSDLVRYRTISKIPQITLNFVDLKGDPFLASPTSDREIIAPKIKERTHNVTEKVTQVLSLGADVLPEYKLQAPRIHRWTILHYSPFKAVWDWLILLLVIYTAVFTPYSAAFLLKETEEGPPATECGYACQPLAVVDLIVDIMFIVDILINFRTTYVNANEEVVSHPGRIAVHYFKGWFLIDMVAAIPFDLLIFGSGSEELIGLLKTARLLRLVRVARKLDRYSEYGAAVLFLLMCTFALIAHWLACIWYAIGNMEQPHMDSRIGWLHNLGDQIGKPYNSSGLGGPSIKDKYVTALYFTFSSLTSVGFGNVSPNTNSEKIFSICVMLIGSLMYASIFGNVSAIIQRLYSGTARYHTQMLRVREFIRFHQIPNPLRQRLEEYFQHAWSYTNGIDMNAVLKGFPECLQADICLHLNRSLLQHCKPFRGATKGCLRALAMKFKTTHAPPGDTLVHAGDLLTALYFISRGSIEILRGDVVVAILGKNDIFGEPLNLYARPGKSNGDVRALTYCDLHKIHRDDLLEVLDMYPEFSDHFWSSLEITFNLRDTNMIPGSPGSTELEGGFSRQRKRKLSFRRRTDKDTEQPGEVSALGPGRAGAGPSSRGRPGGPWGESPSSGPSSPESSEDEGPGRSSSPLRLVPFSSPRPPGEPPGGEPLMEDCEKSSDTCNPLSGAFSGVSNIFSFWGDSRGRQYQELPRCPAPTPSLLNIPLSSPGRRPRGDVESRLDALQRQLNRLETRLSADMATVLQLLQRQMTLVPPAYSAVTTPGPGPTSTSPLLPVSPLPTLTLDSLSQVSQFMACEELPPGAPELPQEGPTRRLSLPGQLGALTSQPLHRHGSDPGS
row,Compound,"hERG current change (%, negative = inhibition) at 10uM [%]"
1,CC(=O)c1ccc(N2CCN(C(=O)c3cn(Cc4ccccc4)nc3-c3cccnc3)CC2)c(F)c1,-50.2
2,CNC(=O)CC1C(=O)N(c2ccc(F)cc2)C(=S)N1NC(=O)c1ccc(Br)cc1 (stereo not shown),2.82
3,Cl.O=C(CCN1CCN(C/C=C/c2ccccc2)CC1)Nc1ccccc1Cl,-76.4
4,O=C(c1ccc(OC2CCN(C/C=C/c3ccc(F)cc3)CC2)cc1)N1CCCC1,-75.5
5,Cc1ccc(C2(c3ccc(C)cc3)CC2C(=O)Nc2ccc([N+](=O)[O-])cc2O)cc1 (stereo not shown),-2.42
6,CC1CCN(CCc2nc3cc(NC(=O)Nc4ccccc4)ccc3n2C)CC1,-44.4
7,COc1ccc(CCNC(=O)C2CC(c3ccc(C(F)(F)F)cc3)=NO2)cc1 (stereo not shown),-6.74
8,O=C(/C=C/c1ccccc1)N(Cc1cccc(Cl)c1)C1CCS(=O)(=O)C1 (stereo not shown),-25.6
9,COc1ccc(/C=C/CN2CCC(n3nccc3NC(=O)C3CC3)CC2)cc1,-72.7
10,CCCCN(C)CCNC(=O)CSCc1ccc(C)cc1.O=C(O)C(=O)O,-37.5
11,COc1ccccc1Cc1nc(-c2cccnc2)no1,14.8
12,O=C(OCCNc1ccc(C(F)(F)F)cc1[N+](=O)[O-])c1cc2ccccc2oc1=O,4.72
13,CCOC(=O)COn1c(=O)c(=O)n(OC)c2ccccc21,17.8
14,CC(=O)N1CCN(CC(O)COc2ccc(OCc3ccccc3)cc2)CC1 (stereo not shown),-17.7
15,O=C(c1ccco1)N1CCCN(Cc2nc(-c3ccc4c(c3)OCO4)no2)CC1,-46.1
16,CC(C)(C)OC(=O)N1CCC(c2c(C(=O)N3CCN(C4CCCCC4)CC3)cnn2-c2ccccc2)CC1,-54.7
17,CCCCN(C)C(=O)c1nc2ccccn2c1CN1CCN(C(=O)c2cccs2)CC1,-51.8
18,N#Cc1ccc(OCC(=O)NCCN2CCOCC2)cc1,-11.7
19,O=C(NCC1CCC(C(=O)O)CC1)OCc1ccccc1 (stereo not shown),3.13
20,CCC(C)NC(=O)Cn1c(=O)sc2ccccc21 (stereo not shown),4.15
21,COCCn1nnnc1C(c1ccccc1)N1CCN(Cc2ccc3c(c2)OCO3)CC1.Cl (stereo not shown),-21.6
22,CN(C)S(=O)(=O)Oc1ccccc1C(=O)Nc1ccc(F)cc1F,2.34
23,Cc1ccc(S(=O)(=O)N2CCC(C(=O)OCC(=O)N3CCC(C)CC3)CC2)cc1C,7.85
24,O=C(NCc1ccccn1)c1ccc(OC2CCN(Cc3ccccc3)CC2)cc1,-10.2
25,O=C(O)CC/C(=N\Nc1ccc([N+](=O)[O-])cc1S(=O)(=O)N1CCOCC1)c1cccs1,-9.21

row,Compound,"hERG current change (%, negative = inhibition) at 10uM [%]"
1,CCOc1cc(C)c(Cl)cc1S(=O)(=O)n1nnc2ccccc21,6.52
2,O=C(CCCNC(=O)c1ccc(Cl)cc1)Nc1cccc(S(=O)(=O)N2CCCCC2)c1,-20.2
3,Cc1ccc(-n2c(SCC(=O)Nc3nccs3)nc3c(c2=O)SCC3)cc1,0.0407
4,Oc1c(C(c2cccs2)N2CCN(c3ccc(F)cc3)CC2)sc2ncnn12 (stereo not shown),-66
5,CCCCc1c(O)nc(SCC(=O)N2CCOCC2)n(-c2ccccc2OC)c1=O,7.27
6,COc1cc(C(=O)NC(=S)Nc2ccc3oc(=O)ccc3c2)cc(OC)c1OC,9.8
7,CNc1nc(N)c([N+](=O)[O-])c(NCc2ccccc2)n1,-1.09
8,COc1ccc(Cl)cc1C(=O)Nc1ccccc1N1CCN(C(=O)C(C)C)CC1,-74
9,O=C(CSc1nc2cc(Cl)ccc2s1)N1CCN(C(=O)c2ccco2)CC1,-71.6
10,Cl.FC(F)(F)c1ccc2c(c1)N(CCCN1CCN(CCCl)CC1)c1ccccc1S2,-8.34
11,CCOC(=O)C1C(=O)NC(N2CCN(CC)CC2)=NC1c1ccccc1 (stereo not shown),16.8
12,Cc1ccc(-c2nc(CSCC(=O)NCCN3CCN(Cc4ccccc4)CC3)c(C)o2)cc1,-65.2
13,O=C(Cn1c(NCCO)nc2ccccc21)N1CCN(Cc2ccccc2)CC1,-9.47
14,COc1ccc(/C=N\NC(=O)c2ccccc2[N+](=O)[O-])cc1COc1c(F)c(F)c(F)c(F)c1F,8.06
15,CN1CCC(N(C)c2nc(-c3ccccc3)nc3ccccc23)CC1,-70.4
16,Cc1cc(=O)oc2cc(Oc3ccc([N+](=O)[O-])cc3[N+](=O)[O-])ccc12,-64.4
17,CCOC(=O)c1c(CN2CCOCC2)n(-c2ccccc2)c2cc(Br)c(O)c(CN(C)C)c12,-42.3
18,CCOC(=O)c1cc2c(=O)n3cccc(C)c3nc2n(CCOC)c1=NC(C)=O,-16.3
19,O=C(O)Cn1c(=O)n(Cc2ccccc2)c2ccccc21,23.4
20,COCOc1ccc(C=O)c(O)c1,7.21
21,O=C(COc1ccc(-c2nnco2)cc1)NCc1ccccc1Cl,-6.27
22,CCCCOCCCNC(=O)c1c(-c2ccccc2)noc1C,3.4
23,CCc1ccc2c(c1)c1nc(C)sc1n2CC,-5.89
24,CCOC(=O)N1CCC(NC(=O)c2ccc3c(=O)n4c(nc3c2)CCCC4)CC1,12
